Screens from PubChem BioAssay.
BAZ2B inh: qHTS Assay for Inhibitors of BAZ2B | Bromodomain adjacent to zinc finger domain protein 2B (Homo sapiens), Q9UIF8 | AlphaScreen BAZ2B-H3K14Ac peptide displacement | Potency, µM (highest dose often 114 µM), most hits filed as inhibitors | 360,000 compounds, 4.4% hits | AID 504333, 2011; further: nearly all actives have a fitted effect of over 60% in size
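BAZ2B (50 nM) with biotin-H3(5-23)K14Ac peptide (50 nM) in PBS pH 7.4, 0.01% Tween-20, preformed 30 min, then compound 30 min at room temperature; top concentration 110uM. AlphaScreen streptavidin donor/nickel chelate acceptor beads (10 ug/mL final), 20 min dark, signal read.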
Sfp inh: qHTS Assay for Inhibitors of Bacillus subtilis Sfp phosphopantetheinyl transferase (PPTase). 310,000 compounds, 3.5% hits. AID 1490, 2009. Potency, µM, usual class: inhibitors. 4'-phosphopantetheinyl transferase ffp (Bacillus subtilis), Q9F4F7. Biochemical Sfp PPTase activity, qHTS;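 further: the enzyme is Sfp with the accession as filed and its product quenches rhodamine fluorescence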
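Reaction rates are the 30-min fluorescence difference (ex 525, em 598 nm) in wells containing 15 nM Sfp, 5 uM rhodamine-CoA and 12.5 uM BHQ-2-YbbR at pH 7.6 with 10 mM MgCl2.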
G9a inh: qHTS Assay for Inhibitors of Histone Lysine Methyltransferase G9a; Histone-lysine N-methyltransferase EHMT2 (Homo sapiens), Q96KQ7; G9a H3K9 monomethylation, AlphaScreen, 2 h; Potency, µM (top dose mostly 102 µM), usual class: inhibitors; 350,000 compounds, 8.8% hits; further: nearly all actives have a fitted effect of over 75% in size
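Using a bead-based AlphaScreen, monomethylated H3K9 product from 2 h room-temperature reactions (G9a 20 nM, peptide 500 nM, SAM 20 uM) was detected with 0.5 ug/mL rabbit anti-H3K9me1 antibody.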
ALOX12 inh: Primary qHTS assay for inhibitors of human arachidonate 12S-lipoxygenase (ALOX12): Round 2. Polyunsaturated fatty acid lipoxygenase ALOX12 (Homo sapiens), P18054. purified 12hLO, xylenol orange hydroperoxide absorbance. Potency, µM (titrated, usually from 108 µM), actives largely listed as inhibitors. 580,000 compounds, 1.1% hits. AID 1671190, 2021
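Purified human 12hLO (150 nM final) in 25 mM Hepes, 0.01% Triton X-100, pH 7.0 was preincubated 15 min at room temperature with compound. Then 40 uM arachidonic acid was added, 30 min. Hydroperoxide was read by Fe-XO absorbance ratio 573/405 nm.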
HP1b binding inh: HTS for Inhibitors of HP1-beta Chromodomain Interactions with Methylated Histone Tails. Potency, µM (top dose mostly 114 µM), actives largely listed as inhibitors. Chromobox protein homolog 1 (Homo sapiens), P83916. AlphaScreen HP1-beta / biotin-H3K9me3 peptide binding. 390,000 compounds, 0.56% hits. AID 540317, 2011; further: nearly all actives have a fitted effect of over 70% in size
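HP1-beta protein (50 nM final) preincubated 30 min at room temperature with biotinylated H3(1-18)K9me3 peptide (50 nM) in PBS pH 7.4, 0.01% Tween-20, then compound added for 30 min. AlphaScreen streptavidin donor/nickel chelate acceptor beads (10 ug/mL final), 30 min dark, luminescence read.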
JMJD2A Tudor: qHTS Assay for Inhibitors of JMJD2A-Tudor Domain; AlphaScreen JMJD2A-Tudor / H3K4me3 peptide binding; Potency, µM (doses to about 114 µM), usual class: inhibitors; 390,000 compounds, 4.4% hits; further: nearly all actives have a fitted effect of over 50% in size
Numbers stand for hits; n = inactive; u = inconclusive; x = no result given; [ ] = dose if it differs, or a comment. Sampled rows, rich in hits. Any-hit rate of the full collection: about 8.7%. The call rests on the fitted dose curve; in most records, active means well fitted curve in the direction sought with a large enough effect; inconclusive means small, poorly fitted or top-dose-only effect, or another doubt; inactive means no such curve, though single readings can be large; an effect the other way counts as inactive or inconclusive.

SMILES	BAZ2B inh	Sfp inh	G9a inh	ALOX12 inh	HP1b binding inh	JMJD2A Tudor
Nc1nc2c(s1)CCc1ccccc1-2	u	79µM	10µM	u	n	u
Cc1cc(C(=O)N2CCCC(N3CCN(c4cccc(C(F)(F)F)c4)CC3)C2)no1 (stereo unspecified)	n	n	n	n	n	n
CCOC(=O)c1c(NC(=O)c2ccco2)sc2c1CCCCC2	n	u	n	n	n	n
O=C(O)CCCn1nc(-c2ccccc2)c2ccccc21	n	n	n	n	n	n
COc1ccc(/C=C/C(=O)N(CC(C)C)C2CCS(=O)(=O)C2)cc1 (stereo unspecified)	n	x	n	n	n	n
O=C(O)c1c[nH]c2ccc(F)cc2c1=O	56.2µM	n	17.8µM	n	n	79.4µM
CCc1ccc(CNc2ccc3c(c2)ncn3CC)cc1	u	n	11.2µM	n	u	44.7µM
O=C(NCc1ccccc1)C(c1ccc(C(F)(F)F)cc1)n1c(=O)c(-c2ccco2)nc2ccccc21 (stereo unspecified)	x	x	x	5µM	x	x
CCC(=O)N1CCc2cc(Br)cc(S(=O)(=O)CCC(=O)N(C)c3cccc(C)c3)c21	44.7µM	x	n[12.7 µM]	n	u	50.1µM
CCn1cc([N+](=O)[O-])c(C(=O)N2N=C(c3cccc4ccccc34)CC2c2ccccc2O)n1 (stereo unspecified)	u	n	u	n	n	u
O=[N+]([O-])c1ccccc1-c1ccc(C(=S)N2CCN(c3ccccc3)CC2)o1	8.91µM	17.8µM	x	u	u	22.4µM
Cc1cc(C(F)(F)F)n2[nH]c(=O)c(N=Nc3ccccc3)c2n1	n	n	u	n	n	28µM
CCCNc1c(NS(=O)(=O)c2ccc(F)cc2)c(=O)oc2ccccc12	x	x	x	n	x	x
c1ccc(-c2nnc(N3CCCC3)nc2-c2ccccc2)cc1	n	n	n	n	n	n
CCC(C)n1c(OC)nc2c1c(=O)n(C)c(=O)n2C (stereo unspecified)	n	n	n	n	n	11.2µM
COc1ccc(-c2ccc([C@H]3[C@@H]4C=CCC[C@@]4(C)C(=O)N3Cc3ccccc3)c(F)c2)cc1OC	n	20µM	n[12.7 µM]	n	n	u
Cc1ccc(OCC(=O)N2CCC(c3noc(-c4ccccn4)n3)C2)cc1 (stereo unspecified)	x	x	x	n	x	x
CCOC(=O)c1[nH]c(C=O)c(CC)c1C	x	x	x	n	x	x
Cn1c(SCC(=O)NNC(=O)Cc2ccccc2)nc2ccccc2c1=O	n	n	n	n	n	22.4µM
COc1ccc(C2=NOC3(CCCN(CC4CCCCC4)C3)C2)cc1 (stereo unspecified)	x	x	x	n[6.33 µM]	x	x
COc1ccc2c(c1)-c1nc(NC(=O)c3cc(Cl)ccc3OC)sc1CC2	n	x	20µM	n	n	n
Cc1ccc(/C=N/NC(=O)Cc2cccn2C)s1	u	n	u	n	n	n
CCOC(=O)c1ccc(Nc2c(-c3cccc(O)c3)nc3nc[nH]n23)cc1	n	x	u	n	n	n
CCC(=O)N1CCc2cc(Br)cc(S(=O)(=O)CCC(=O)N(CC)CC)c21	n	n	n	n	n	n
Cc1ccc(C=Nc2ccc(C)c(N=Cc3ccc(C)s3)c2)s1	x	x	x	n	x	x
Cc1ccc(/C=C2\SC(N3CCCC3)=NC2=O)cc1	n	n	n	n	x	x
COCc1cc(C)nc2sc(C(=O)N3CCCCC3)c(N)c12	n	79.4µM	n	u	n	n
COc1cccc(Oc2c(C)oc3cc(OS(C)(=O)=O)ccc3c2=O)c1	x	x	x	n	x	x
